The source made the active and inactive calls. The call rests on the fitted dose curve; in most records, active means well fitted activation curve with a large enough effect; inconclusive means small, poorly fitted or top-dose-only effect; inactive means no such curve, though single readings can be large or run the other way.
Experiment: Confirmatory qHTS for Identification of Small Molecule Activators of Huntingtin-Antisense Promoter Activity
Conditions: HEK293 HTT-AS promoter firefly luciferase reporter, 24 h; series mostly up to 57.5 µM; activity change, positive = activation: at the top concentration
How it was run: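 2,500 luciferase reporter HEK293 cells/well; 24 h culture; cpds up to 57.5 uM final, PTC124 50 uM ctrl; 24 h, 37C; Dual-Glo FLuc reagent, 10 min RT; lum. Norm.: vehicle 0%, zero RLU -100%.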
Potency means the concentration at half of the fitted maximal effect.

Row | SMILES | activity change, positive = activation | Potency
1 | COc1ccc(-c2noc(CSc3nnc(-c4ccccc4)n3-c3ccc(F)cc3)n2)c(OC)c1 | -30.8% (inactive) | 
2 | N#Cc1nc(-c2ccc(COc3ccc(Cl)cc3)o2)oc1N1CCC(C(N)=O)CC1 | -42.8% (inactive) | 
3 | Cc1ccc(-c2nnc(Nc3ccc(F)cc3)c3ccccc23)cc1S(=O)(=O)NC(C)C | -23.9% (inactive) | 
4 | CCOC(=O)c1cc(-c2ccccc2)n(CCC(=O)Nc2ccc(OC)c(Cl)c2)c1C | -18.6% (inactive) | 
5 | O=C(Nc1ccccc1)C1CCN(S(=O)(=O)c2ccc3[nH]c4c(c3c2)CCCCC4)CC1 | -35% (inactive) | 
6 | COc1ccc2sc(N(Cc3cccnc3)C(=O)c3ccco3)nc2c1 | -47.5% (inactive) | 
7 | CCOc1ccc(C2=C(C(=O)CC)Sc3nncn3N2C(=O)CC)cc1 | -69.2% (inactive) | 
8 | COc1ccc(-c2noc(N3CCN(c4cccc(Cl)c4)CC3)n2)cc1OC | -54.7% (inactive) | 
9 | O=C(Cn1c(=O)oc2cc(S(=O)(=O)N3CCCCCC3)ccc21)Nc1cccc(C(F)(F)F)c1 | -27.5% (inactive) | 
10 | COc1ccc(NC(=O)Cn2c(=O)oc3cc(S(=O)(=O)N4CCCCCC4)ccc32)cc1OC | -69% (inactive) | 
11 | CN(C)Cc1ccc(-c2nc3cccc4c3n2CCNC4=O)cc1 |  | 30.1 µM (active)
12 | COc1ccc(-c2nc(CSCC(=O)NCCc3ccc(OC)c(OC)c3)c(C)o2)cc1 | -41.7% (inactive) | 
13 | CCOc1ccccc1C(=O)Nc1ccc(-n2nncc2-c2ccccc2)cc1 | -10.4% (inactive) | 
14 | CCC(=O)N1CCc2cc(S(=O)(=O)NCCC(=O)Nc3ccc(CC)cc3)ccc21 | -20.6% (inactive) | 
15 | Cc1ccc(Cl)cc1N1CCN(CCCNC(=O)C2COc3ccccc3C2)CC1 (centres undefined) | -45% (inactive) | 
16 | Cc1ccccc1Cc1c(C)nc2c(-c3ccccc3)c(C)[nH]n2c1=O | -38.5% (inactive) | 
17 | Cn1c(=O)n(C)c2cc(NS(=O)(=O)c3ccccc3)c(NCc3ccccc3)cc21 | 0.499% (inactive) | 
18 | COc1ccc(Cn2c(CO)cnc2SCc2ccc(F)cc2)cc1 | -83.9% (inactive) | 
19 | Cc1cccc(C2C=C(c3ccc(F)cc3)Nc3nc4ccccc4n32)c1 (centres undefined) |  | 1.07 µM (active)
20 | Cc1ccc(-c2cc(N)n(Cc3cccc(Cl)c3)n2)cc1 | -47.6% (inactive) | 
21 | O=S(=O)(NCc1ccc(Cl)cc1)c1ccc(N2CCCCS2(=O)=O)cc1 | -80.8% (inactive) | 
22 | Cc1ccc2c(c1)N(C(=O)c1ccc(F)cc1)C(C)(C)CC2(C)c1ccccc1 (centres undefined) | -66.1% (inactive) | 
23 | CC(=O)Nc1cccc(NC(=O)Cc2csc(COc3cccc(C)c3)n2)c1 | -50.9% (inactive) | 
24 | CCCCN1C(C(=O)c2ccccc2)=C(OC(=O)CC)c2ccccc2S1(=O)=O | -43.1% (inactive) | 

From PubChem BioAssay AID1508622 (National Center for Advancing Translational Sciences (NCATS), 2021)
